Source: PubChem BioAssay
CBX7 AlphaScr = CBX7 chromodomain binding inhibitors, primary screen, biochemical, AlphaScreen; Chromobox protein homolog 7 (Homo sapiens), O95931; 1.1% of 66,000 active; AID 1224903, 2016; normalised signal (fraction of DMSO) (concentration not given with the values); AlphaScreen His6-CBX7 / biotin-H3K27me3 peptide binding; hits give low values; in the data active = normalised signal below about 0.5
Target sequence (O95931 whole entry, looked up): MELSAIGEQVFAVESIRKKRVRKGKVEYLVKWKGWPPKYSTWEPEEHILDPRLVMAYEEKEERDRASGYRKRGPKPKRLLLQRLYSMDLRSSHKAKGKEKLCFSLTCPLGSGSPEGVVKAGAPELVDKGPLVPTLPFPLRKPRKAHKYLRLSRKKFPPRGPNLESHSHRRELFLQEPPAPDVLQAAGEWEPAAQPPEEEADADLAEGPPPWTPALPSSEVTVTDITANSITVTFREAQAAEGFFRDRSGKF
Numbers without * were called inactive; ! = a repeat was not active. The entries come from a sample that favours hits as a whole.

SMILES | CBX7 AlphaScr
COc1ccc(NC(=O)c2c(NCc3cccs3)sc3c2CCC3)cc1 | 0.567
CCOCCCNC(=O)CSCc1nc(-c2ccc(Cl)cc2)oc1C | 1.08
Cc1ccn2c(Nc3ccc4c(c3)OCO4)c(-c3ccccc3)nc2c1 | 0.799
Cc1ccc(C)c(Cn2c(CCCNC(=O)c3cccs3)nc3ccccc32)c1 | 0.87
COc1ccc(OC)c(-c2cc(C(=O)NCc3cn(C)nc3C)c3ccccc3n2)c1 | 1.05
NC(=O)c1oc2ccccc2c1NC(=O)c1ccc(S(=O)(=O)N2CCCC2)cc1 | 1.04
COc1ccc(NC(=O)[C@H](Cc2ccccc2)N2Cc3ccccc3C2=O)cc1Cl | 0.306*
CCCC1CCC(c2ccc(-c3noc(-c4ccc(O)c(F)c4)n3)cc2)CC1 (stereo not drawn) | 0.493*
COc1cc(-c2nc(-c3cccs3)c(-c3cccs3)[nH]2)ccc1O | 0.438*
CCOC(=O)c1cnc2cc(-c3ccccc3)nn2c1-c1ccccc1 | 1.35
COc1cc(S(=O)(=O)NCCc2c(C)[nH]c3ccc(C)cc23)c(C)cc1C | 0.346*
CCCCN(CC)CCNC(=O)c1cc(Nc2ccc(OC)cc2)nc2ccccc12 | 0.918
O=C(NCCCN1CCCC1=O)c1csc2c1CCCC2 | 1.06
O=C(c1ccccc1)c1c(Nc2ccc(Cl)cc2)[nH]c(=O)c2ccccc12 | 0.912
CCCCn1cnc2cc(NCc3ccc(Br)cc3)ccc21 | 0.255*
Fc1ccc(-c2[nH]c(-c3c[nH]c4ccccc34)nc2-c2ccccc2)cc1 | 0.416*
Oc1ccccc1-c1nc(-c2ccccc2)c(-c2ccc(F)cc2)[nH]1 | 0.583
Cc1ccc(Nc2c(-c3cccnc3)nc3cc(C)ccn23)cc1 | 0.914
O=C(c1n[nH]c(=O)c2ccccc12)N1CCN(c2ccccn2)CC1 | 1.09
C=CCc1ccc(Oc2nc(C)nc3sc4c(c23)CCC4)c(OC)c1 | 0.876
Cc1c(C)n(CC(O)CNC2CCCCC2)c2ccccc12 (stereo not drawn) | 0.984
O=C(Nc1ccc(Cc2ccncc2)cc1)C12CC3CC(CC(C3)C1)C2 | 0.96
O=c1[nH]cc(S(=O)(=O)N2CCN(c3ccccc3F)CC2)c2ccccc12 | 0.907
Fc1ccc(Nc2c(-c3ccc(Cl)cc3)nc3ncccn23)cc1 | 1.23
CCC(CO)NCC(O)Cn1c(C)c(C)c2ccccc21 (stereo not drawn) | 0.734
SMILES | CBX7 AlphaScr
Cc1ccc(N2C(=O)c3ccccc3C2Nc2ccc(Cl)cc2Cl)nc1 (stereo not drawn) | 0.872
COc1ccc(-c2nc3nc[nH]n3c2Nc2ccc(C(C)C)cc2)cc1 | 0.654
COc1ccc(Nc2c(-c3ccccn3)nc3cc(C)ccn23)cc1 | 0*
Cc1ccc(OCC(=O)Nc2cccc(Cl)c2C)cc1C | 1.03
CCCn1cc(C2CC(=O)N(c3ccc(C)cc3)C2=O)c2ccccc21 (stereo not drawn) | 1.02
CCOC(=O)c1sc2ncn(CC(=O)Nc3ccccc3F)c(=O)c2c1C | 1.06
COc1cccc(Nc2nc(-c3cccc(C)c3)nc3ccccc23)c1 | 1.35
Cc1[nH]c2ccc(-c3nnc(SCCc4ccccc4)n3-c3ccccc3)cc2c1C | 0.783
COc1ccc(C(=O)Nc2nc(-c3ccccc3)cs2)cc1OC | 0.834
COc1ccc(OC)c(NC(=O)c2c(NCc3sccc3C)sc3c2CCCC3)c1 | 0.493*
COC(=O)c1ccc2c(c1)N(Cc1ccc(C)cc1)C(=O)CS2 | 0.993
O=C(C1CCC1)N1CCc2cc(S(=O)(=O)NCCN3CCCCCC3)ccc21 | 1.12
CCCn1cnc2cc(NCc3ccc(OC)c(OC)c3)ccc21 | 0.809
CCOC(=O)c1cnn(-c2ccc(C)c(C)c2)c1C1CCN(C(=O)OC(C)(C)C)CC1 | 1.01
CCOc1ccc(-n2cc(C(=O)Nc3ccc(F)cc3)c3cc(OC)c(OC)cc3c2=O)cc1 | 0.858
CS(=O)(=O)CC[C@@H](C(=O)Nc1cccc(F)c1)N1Cc2ccccc2C1=O | 1.09
O=C(Nc1nc(-c2ccccn2)cs1)c1ccc(N2C(=O)CCC2=O)cc1 | 0.0715*
COc1cc2c(=O)c(S(=O)(=O)c3ccccc3)cn(CC(=O)Nc3ccccc3)c2cc1OC | 0.946
CCN(CC)c1ccc(Nc2nc(-c3c(C)nc4ncccn34)cs2)cc1 | 0.331*
COc1ccc(-n2ncc3c(N4CC(C)OC(C)C4)ncnc32)cc1 (stereo not drawn) | 1.05
COc1ccc(N2Cc3cccc(C(=O)NCCc4cnc5cc(C)ccn45)c3C2=O)cc1 | 0.884
COc1cc(NC(=O)c2nn3c(C(F)(F)F)cc(-c4ccco4)nc3c2Cl)cc(OC)c1OC | 1.07
CCCCC1(O)C(C)C(c2ccccc2)NC(c2ccccc2)C1CCC (stereo not drawn) | 1.03
COc1ccc(NC(=O)[C@H](CSCc2ccccc2)N2Cc3ccccc3C2=O)cc1Cl | 0.87
Cc1cccc2nc(-c3ccccn3)c(Nc3ccc4c(c3)OCCO4)n12 | 0*
SMILES | CBX7 AlphaScr
COc1ccccc1NCC(O)Cn1c2ccc(Br)cc2c2cc(Br)ccc21 (stereo not drawn) | 0.535
CCc1cccc(C)c1NC(=O)c1c(-c2c(Cl)cccc2Cl)noc1C | 0.988
COc1ccc(Nc2nc(-c3ccc(Cl)c(Cl)c3)cs2)cc1 | 0.776
CCCCN1C(=O)C(O)(CC(=O)c2ccc(C(C)C)cc2)c2cc(Br)ccc21 (stereo not drawn) | 0.657
c1ccc(-c2nc(-c3cccnc3)[nH]c2-c2ccccc2)cc1 | 0.308*!
COc1ccccc1NC(=O)C(=O)NCC1CCCO1 (stereo not drawn) | 1.04
CCOc1ccccc1NC(=O)CSc1nccn1-c1cccc(C)c1 | 0.76
Cc1ccc(CNC(=O)CN2C(=O)COc3ccc(S(=O)(=O)N4CCOCC4)cc32)cc1 | 1.07
COc1ccc(Nc2nnc(Cc3cccnc3)c3ccccc23)cc1Cl | 0.96
COc1ccc(Nc2nc(-c3cccs3)cs2)cc1 | 0.746
COc1ccccc1-c1nnc(NC(=O)c2ccc(S(=O)(=O)N3CCCC3)cc2)o1 | 0.619
Cc1ccc(NC2c3ccccc3C(=O)N2Cc2ccccc2Cl)cc1 (stereo not drawn) | 0.831
Cc1cccc2nc(-c3ccccn3)c(Nc3ccc4c(c3)OCO4)n12 | 0*
CCOc1ccc(NC2c3ncccc3C(=O)N2Cc2ccc(F)cc2)cc1 (stereo not drawn) | 0.497*
O=C(c1ccc(C#Cc2ccccc2)o1)N1CCN(c2ccccn2)CC1 | 0.448*
COc1ccc(OC)c(NC(=O)c2c(NCc3ccc(N(C)C)cc3)sc3c2CCCC3)c1 | 0.48*
CC1(C)CC(=O)c2cc(C(=O)Nc3ccccc3C(N)=O)c(=O)n(-c3ccc(Cl)cc3)c2C1 | 1.04
CCOC(=O)N1CCC(Nc2c(N3CCc4ccccc43)c(=O)c2=O)CC1 | 1.14
Cc1cccc(NC(=O)CSc2ccc3nnc(-c4ccccc4)n3n2)c1C | 0.941
Cc1ccccc1NC(=O)CSCc1cnn(-c2ccccc2)c1-n1cccc1 | 0.944
CCOC(=O)c1cnc2c(C)c(Cl)ccc2c1Nc1ccccc1OC | 1.05
COc1ccc(OC)c(NC2c3ccccc3C(=O)N2c2ccc(Cl)cn2)c1 (stereo not drawn) | 0.344*
CCOC(=O)c1cc(-c2ccccc2)n(CCC(=O)NC2CCCCCC2)c1C | 0.803
Cc1cc(C)n(-c2nc3ccccc3nc2Nc2ccc(F)cc2)n1 | 1.2
CCCCCC1CCC(c2ccc(-c3nc(-c4ccncc4)no3)cc2)CC1 (stereo not drawn) | 1.02
CCN1CCN(CCNC(=O)c2ccc3c(c2)N=C(C)c2cc(Cl)ccc2S3)CC1 | 1.21
Oc1ccc(-c2nc(-c3ccccc3)c(-c3cccs3)[nH]2)cc1 | 0.467*
